Consider 44 compounds from publication PMC4336329 (PLoS ONE, 2015).

About 14,000 (4.5%) of roughly 310,000 compounds showed an effect of 50% or more. The effect is printed as a negative number. The sample as a whole holds a higher share of strong results than the screen did.
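Note: peak tail current of the secondary pulse compared with the same well before compound.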

In this assay the target is human ether-à-go-go-related gene (hERG) potassium channel (human, UniProt Q12809). Put plainly: primary screen, population patch clamp on CHO cells stably expressing hERG; higher = less effect of the substance.
Sequence of human ether-à-go-go-related gene (hERG) potassium channel (Q12809 whole entry, looked up): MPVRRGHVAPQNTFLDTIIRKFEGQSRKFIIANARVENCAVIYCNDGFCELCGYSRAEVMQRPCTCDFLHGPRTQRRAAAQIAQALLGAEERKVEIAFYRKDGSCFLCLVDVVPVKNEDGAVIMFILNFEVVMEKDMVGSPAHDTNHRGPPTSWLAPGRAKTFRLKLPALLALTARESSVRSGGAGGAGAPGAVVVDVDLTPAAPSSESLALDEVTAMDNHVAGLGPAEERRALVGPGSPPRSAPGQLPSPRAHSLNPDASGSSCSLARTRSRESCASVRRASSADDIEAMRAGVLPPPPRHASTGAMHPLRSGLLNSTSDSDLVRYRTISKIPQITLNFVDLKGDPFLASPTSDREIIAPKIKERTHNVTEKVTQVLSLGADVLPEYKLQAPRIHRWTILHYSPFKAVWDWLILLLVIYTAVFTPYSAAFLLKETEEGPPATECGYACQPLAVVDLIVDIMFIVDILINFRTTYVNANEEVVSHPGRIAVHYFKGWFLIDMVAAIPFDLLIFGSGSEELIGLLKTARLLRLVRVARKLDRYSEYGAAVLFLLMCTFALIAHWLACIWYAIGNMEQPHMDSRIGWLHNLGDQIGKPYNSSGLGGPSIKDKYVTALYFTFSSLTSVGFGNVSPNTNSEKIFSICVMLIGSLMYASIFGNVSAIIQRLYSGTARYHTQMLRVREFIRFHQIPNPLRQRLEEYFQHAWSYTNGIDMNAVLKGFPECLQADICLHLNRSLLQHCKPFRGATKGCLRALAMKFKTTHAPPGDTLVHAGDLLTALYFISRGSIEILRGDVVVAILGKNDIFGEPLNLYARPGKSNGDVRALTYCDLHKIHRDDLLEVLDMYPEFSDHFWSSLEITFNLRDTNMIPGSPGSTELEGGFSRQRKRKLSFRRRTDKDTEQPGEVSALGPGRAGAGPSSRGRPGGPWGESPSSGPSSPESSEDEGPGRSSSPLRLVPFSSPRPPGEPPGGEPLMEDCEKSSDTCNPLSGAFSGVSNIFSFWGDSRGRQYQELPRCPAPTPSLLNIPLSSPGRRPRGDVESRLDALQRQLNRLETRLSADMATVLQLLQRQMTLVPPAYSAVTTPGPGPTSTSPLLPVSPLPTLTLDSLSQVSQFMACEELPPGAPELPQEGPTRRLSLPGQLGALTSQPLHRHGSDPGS
As for `CC(C)NC(=O)Cn1nnc(-c2ccc(Cl)cc2)n1`, the “hERG current change (%, negative = inhibition) at 10uM” value is listed as 4.9%.
The result for `Cc1cc(S(=O)(=O)NCCCN2CCOCC2)c(Cl)cc1Cl` reads -13.1%; that for `Cc1ccc(S(=O)(=O)NC(CCc2ccccc2)CC(=O)C(C)(C)C)cc1` (centres unmarked), -0.463%.
The result for `COc1cccc(-c2cc(C(=O)NCCc3ccccc3)no2)c1` reads 11.9%.
The result for `CC(C)n1cc(CN2CCCC(C(=O)Nc3ccccc3Oc3cccnc3)C2)cn1` (centres unmarked) reads -42.4%; that for `O=C(NCCc1csc(-c2cccnc2)n1)c1ccc(Br)o1`, -10.9%.
As to `CCOC(=O)C1C(c2ccc(O)cc2)NC(=O)NC1(O)C(F)(F)F` (centres unmarked), the “hERG current change (%, negative = inhibition) at 10uM” value was 2.48%.
The result for `Cc1cccc(NC(=S)Nc2cccc3ccccc23)c1` reads 15.9%.
The result for `O=C(CN1CCCCCC1)Nc1ccc(Br)cc1` reads -32.3%; that for `CN1CCC(=NNC(=O)c2cc(-c3ccc(Cl)cc3)n[nH]2)CC1`, -16.4%.
The result for `O=C(C1COc2ccccc2O1)N1CCN(c2ccccc2F)CC1` (centres unmarked) reads 9.47%; that for `Cc1cccc(C)c1-n1c(SCC(=O)N2CC(=O)Nc3ccccc32)nc2ccccc2c1=O`, -0.373%.
For `Cc1onc(-c2cccc(Cl)c2Cl)c1C(=O)O/N=C(\N)c1ccc([N+](=O)[O-])o1`, the “hERG current change (%, negative = inhibition) at 10uM” value is given as -65%.
The result for `O=S(=O)(c1cccs1)N1CCN(CC(O)COc2cccc(Br)c2)CC1` (centres unmarked) reads -61.1%; that for `Cc1nonc1CC(=O)N1CCCC(C(=O)c2ccc(Cl)cc2)C1` (centres unmarked), -8.66%; that for `CC1NC(=O)N(C)[C@@H]2NC(=O)N(C)C(c3ccc([N+](=O)[O-])cc3)[C@@H]12` (some centres unmarked), 7.29%.
The result for `CC(CN1CCN(C/C=C/c2ccccc2)CC1)c1ccccc1.O=C(O)C(=O)O` (centres unmarked) reads -59.6%.
The result for `CC1CCN(C(=O)CN(C2CCCCC2)S(C)(=O)=O)CC1` reads 1.15%; that for `CCN(CC(=O)Nc1ccccc1OC)C(=O)c1ccccc1Sc1ccccc1C#N`, 8.48%; that for `Cn1c2ccccc2c(=O)c2c(=O)n(C3CCCCC3)c(-c3cccs3)nc21`, -66.1%.
In the case of `COc1ccc(N2CCN(C(=O)CSc3nnc4n3C(C)(C)Cc3ccccc3-4)CC2)cc1`, the “hERG current change (%, negative = inhibition) at 10uM” value was -23.8%.
The result for `CCN(CC)Cc1c(O)ccc2occ(C(=O)c3ccc(OC)cc3)c12` reads -74.2%.
The result for `CSc1ccc(S(=O)(=O)N2CCC(C(=O)NC3CC3)CC2)cc1` reads -7.17%.
Regarding `COc1cc(C(=O)ON=C2C(C)=CC(=O)C=C2C)cc(OC)c1OC`, the “hERG current change (%, negative = inhibition) at 10uM” value was -11.9%.
On to `COc1ccc(/C=C/CN2CCCC(CCC(=O)NCc3ccc(F)c(F)c3)C2)cc1` (centres unmarked), for which the “hERG current change (%, negative = inhibition) at 10uM” value is -72.8%.
The result for `CC1Cc2nc(SCC(=O)N3CCN(c4ccccc4)CC3)n(CCc3ccccc3)c(=O)c2S1` (centres unmarked) reads -47.1%.
The result for `N/C(=N\OC(=O)/C=C/c1ccc(Br)cc1)c1ccccn1` reads -6.37%; that for `CCCCCn1c(CN2CCCCC2C)nc2c1c(=O)n(C)c(=O)n2C` (centres unmarked), -44.7%.
Regarding `O=C(CNS(=O)(=O)c1ccc(F)cc1)N1CCN(c2ccc(F)cc2)CC1`, the “hERG current change (%, negative = inhibition) at 10uM” value was -51.7%.
The result for `Cc1ccc2c(C)nc(N/C(N)=N/S(=O)(=O)c3ccc([N+](=O)[O-])cc3)nc2c1` reads -13.1%; that for `O=c1[nH]c2ccccc2n1C1CCCCC1`, -5.49%.
As to `Cc1ccc(C)c(N2CCN(C(=O)c3ccc(N4CCOCC4)c([N+](=O)[O-])c3)CC2)c1`, the “hERG current change (%, negative = inhibition) at 10uM” value was -21.2%.
The result for `CC1CCCN(C/C=C/c2ccccc2[N+](=O)[O-])C1` (centres unmarked) reads -23.1%; that for `NC(=O)C1CCN(C(=O)/C(=C/c2ccco2)NC(=O)c2ccccc2)CC1`, 11.2%; that for `Cn1cccc1Cc1nnc(SCC(=O)NCC2CCCO2)n1CCc1ccccc1` (centres unmarked), -10.8%.
The result for `COc1ccc(C(=O)CN2CCN(S(=O)(=O)c3cccc([N+](=O)[O-])c3)CC2)cc1` reads -112%; that for `Cc1cccc(OCc2n[nH]c(=S)n2Cc2ccccc2)c1`, 11.8%.
The result for `Cc1cc(Nc2ccc(Cl)cc2)n2nnnc2n1` reads 7.83%.
For the compound `CCC(CC)NCc1ccc2c(c1)c1ccccc1n2CC.O=C(O)C(=O)O`, the “hERG current change (%, negative = inhibition) at 10uM” value was -28.5%.
The result for `CN1CCN(c2ccc(NC(=O)c3ccc4c(c3)OCCO4)cc2Cl)CC1` reads -81.2%.
The result for `c1ccc(C(c2nnnn2Cc2cccs2)N2CCN(C3CCCC3)CC2)cc1` (centres unmarked) reads -46.3%.
As to `Cc1ccc(S(=O)(=O)NCC(=O)N(CC(=O)NCc2ccco2)Cc2ccc(F)cc2)cc1`, the “hERG current change (%, negative = inhibition) at 10uM” value is recorded as 5.19%.
The result for `C/C=C/c1ccc(OCCNCc2ccccc2)c(OC)c1.O=C(O)C(=O)O` reads -39.8%.
Regarding `O=C(O)COCC(=O)N1CCc2c([nH]c3ccccc23)C1C(F)(F)F` (centres unmarked), the “hERG current change (%, negative = inhibition) at 10uM” value is on record as 2.14%.
